# Assay results: PubChem BioAssay (EPA / NIEHS)
# Records with an inconclusive call do not appear. Some compounds were tested as several samples or in several runs, with calls that do not always agree. Activity calls are given as the source filed them. How the source made its calls, unless noted: active means hit-call score of the fitted dose curve at least 0.9, where 1 is the maximum; inactive means score below 0.9.
# Columns and labels:
# [1] = CCTE_Shafer_MEA_acute_spike_number: CCTE's Neural Acute Assay for Total Number of Spikes, Shafer Lab (AID 2284008);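 on AC50: curve fitted for decrease in spike count so AC50 reflects inhibitors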
# Summary of the method: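 Rat cortical cultures, DIV 13/15, 37 C. 40 min baseline rec, cpd 0.03-40 uM, 40 min post-dose rec. Band-pass 300-5000 Hz, spike threshold 8x rms; % change in spike count per well, DMSO neg ctrl, loss-of-signal fit.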
# [2] = CCTE_Shafer_MEA_acute_firing_rate_mean: CCTE's Neural Acute Assay for Mean Firing Rate, Shafer Lab (AID 2284009);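 further: analyzed for loss of signal so actives lower firing rate relative to DMSO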
# Summary of the method: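 Read-out: well-mean spike rate (spikes/recording length/electrodes), % change from 40 min pre-dose baseline to 40 min with compound. Rat cortical cultures, DIV 13 or 15, 37 C; 0.03-40 uM; DMSO as negative control.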
# [3] = CCTE_Harrill_HTTr_Viability_MCF7: CCTE's 6-hour Cell Viability Assessment for the High-Throughput Transcriptomics (HTTr) Platform, in MCF-7 cells cultured in DMEM + 10% fetal bovine serum, Harrill Lab (AID 2284010)
# Summary of the method: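 Cells were dosed with chemicals in an eight-point dilution series, imaged 6 hours later for propidium iodide uptake, and the endpoint was analyzed by bidirectional fitting against DMSO as negative control.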
# [4] = CCTE_Harrill_HTTr_Apoptosis_MCF7: CCTE's 6-hour Apoptosis Assessment for the High-Throughput Transcriptomics (HTTr) Platform, in MCF-7 cells cultured in DMEM + 10% fetal bovine serum, Harrill Lab (AID 2284011)
# Summary of the method: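 Read-out: CellEvent Caspase 3/7 Green signal by high content imaging, gain-of-signal indicating apoptosis. MCF-7 cells, DMEM + 10% FBS, eight-point dilution series, 6 h exposure. Curves fitted bidirectionally relative to DMSO negative control.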
# [5] = CCTE_Shafer_MEA_acute_burst_number: CCTE's Neural Acute Assay for Single-Electrode Bursts, Shafer Lab (AID 2284013)
# Summary of the method: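 Rat cortical cultures, DIV 13/15; 40 min baseline, then 40 min with compound 0.03-40 uM, 37 C. Spikes: 300-5000 Hz band-pass, threshold 8x rms noise. Readout = % change in single-electrode bursts vs baseline, loss-of-signal fit.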
# [6] = CCTE_Shafer_MEA_acute_burst_duration_mean: CCTE's Neural Acute Assay for Mean Burst Duration, Shafer Lab (AID 2284014);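 further: hits are decreases in mean burst duration relative to DMSO controls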
# Summary of the method: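 Primary rat cortical neurons on 16-electrode MEA wells, treated on DIV 13 or 15 with compound (0.03-40 uM; ≥3 wells each). 40-min baseline and 40-min exposure recordings at 37 C; percent change in mean burst duration per well versus DMSO.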
# [7] = CCTE_Shafer_MEA_acute_per_burst_spike_number_mean: CCTE's Neural Acute Assay for Average Number of Spikes Per Burst, Shafer Lab (AID 2284015);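 further: hits are decreases in mean spikes per burst versus baseline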
# Summary of the method: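 Primary rat cortical neurons on 48-well MEA plates, treated on DIV 13 or 15 at 0.03-40 uM. Spontaneous activity recorded 40 min before and 40 min after compound at 37 C; percent change in mean spikes per single-electrode burst per well, fitted in the loss direction versus DMSO.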
# [8] = CCTE_Shafer_MEA_acute_interburst_interval_mean: CCTE's Neural Acute Assay for Mean Interburst Interval, Shafer Lab (AID 2284016);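 further: percent change of mean interburst interval versus each well's own pre-dose baseline; curves fitted for decrease in interburst interval relative to DMSO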
# Summary of the method: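 Primary rat cortical neurons on 16-electrode MEA wells were recorded 40 min at baseline on DIV 13 or 15, then 40 min after compound (0.03-40 uM), at 37 C. Value is percent change in mean interburst interval per well, DMSO as negative control.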
# [9] = CCTE_Shafer_MEA_acute_burst_percentage_std: CCTE's Neural Acute Assay for Standard Deviation of Burst Percentage, Shafer Lab (AID 2284018);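 further: fitted in the negative direction so actives lower burst percentage SD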
# Summary of the method: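 Primary rat cortical neurons on 16-electrode MEA wells were recorded 40 min at baseline (DIV 13 or 15), then 40 min after compound (0.03-40 uM), at 37 C. Well value is SD across electrodes of spikes-in-bursts/total spikes; endpoint is percent change, DMSO-referenced.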
# [10] = CCTE_Shafer_MEA_acute_per_network_burst_spike_number_std: CCTE's Neural Acute Assay for Standard Deviation of Number of Spikes in a Network Burst, Shafer Lab (AID 2284020);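 further: fitted for decrease in spike-number SD versus DMSO so actives lower it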
# Summary of the method: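 Primary rat cortical neurons on 48-well MEAs (16 electrodes/well) recorded at DIV 13 or 15: 40-min baseline, then 40 min with compound (0.03-40 uM), 37 C. Value is percent change in SD of spikes per network burst, relative to DMSO.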
# [11] = CCTE_Shafer_MEA_acute_per_network_burst_electrodes_number_mean: CCTE's Neural Acute Assay for Mean Number of Electrodes in a Network Burst, Shafer Lab (AID 2284021);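 further: curves fitted for decreases only so hits reduce electrodes per burst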
# Summary of the method: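 Readout: % change in mean electrodes active per network burst, post- vs pre-treatment, each well. Spikes detected at 8x rms noise after 300-5000 Hz band-pass; rat cortical cultures, DIV 13/15, compounds 0.03-40 uM, DMSO baseline.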
# [12] = CCTE_Shafer_MEA_acute_network_burst_percentage: CCTE's Neural Acute Assay for Percentage of Network Bursts, Shafer Lab (AID 2284022);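 further: curves fitted for loss so actives lower network burst percentage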
# Summary of the method: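 Rat cortical cultures, DIV 13/15; 20 min equilibration, 40 min baseline, compound 0.03-40 uM, 40 min recording, 37 C. Spikes: 300-5000 Hz band-pass, threshold 8x rms noise. Readout: % change in network-burst spike fraction; loss direction vs DMSO.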
# [13] = CCTE_Shafer_MEA_acute_cross_correlation_area: CCTE's Neural Acute Assay for Area of Cross Correlation, Shafer Lab (AID 2284024);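 further: area under pooled inter-electrode spike cross-correlation near zero lag as percent change from own baseline; curves fitted for loss of cross-correlation area so actives lower synchrony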
# Summary of the method: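 Rat cortical cultures, DIV 13/15, MEA; spikes detected at 8x rms noise (300-5000 Hz band-pass). Compound 0.03-40 uM, ≥3 wells each. Readout: % change in pooled inter-electrode cross-correlation area vs own baseline; DMSO negative control.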
# [14] = CCTE_Shafer_MEA_acute_cross_correlation_HWHM: CCTE's Neural Acute Assay for Cross Correlation at Half Width at Half Maximum, Shafer Lab (AID 2284026);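 further: percent change per well from pre-dose baseline in spike cross-correlogram half width; hits are a decrease in cross-correlogram half width relative to DMSO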;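 on outcome: spontaneous network firing of rat primary cortical neurons on multiwell microelectrode arrays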
# Summary of the method: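 Read-out: half width at half maximum of action-potential cross-correlogram, percent change versus pre-treatment baseline, fitted in loss direction against DMSO. Rat cortical cultures, DIV 13 or 15, dosed 0.03-40 uM, 40-min recordings at 37 C.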
# [15] = CCTE_Shafer_MEA_acute_synchrony_index: CCTE's Neural Acute Assay for Synchrony, Shafer Lab (AID 2284027);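 further: fitted for loss of signal so actives lower synchrony relative to DMSO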
# Summary of the method: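 Readout is percent change in the unitless network synchrony index (0 low, 1 high) between a 40-min baseline and a 40-min recording in compound. Cultures were primary rat cortical neurons on MEAs, treated at 0.03-40 uM on DIV 13 or 15.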
# [16] = CCTE_Harrill_HTTr_CellCount_MCF7: CCTE's Cell Proliferation Assessment for the High-Throughput Transcriptomics (HTTr) Platform, Harrill Lab (AID 2284012; active means hit-call score of the fitted dose curve at least 0.9, where 1 is the maximum;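 further: count of Hoechst-stained nuclei per well by high-content imaging in MCF-7 cells; cells exposed to compound for six hours; intended direction is loss of nuclei count meaning fewer cells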)
# Summary of the method: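 Chemicals in eight-point dilution series are added to MCF-7 cells for six hours, nuclei are stained with Hoechst and imaged, and per-well nuclei counts are fitted in both directions relative to DMSO controls.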
# [17] = molecular target: Estrogen receptor (Homo sapiens) (UniProt P03372); test: CCTE_Deisenroth_AIME_384WELL_LUC_Active: CCTE's 384-well Estrogen Receptor Transactivation Assay with AIME metabolic competence (ERTA luciferase; metabolism positive), Deisenroth Lab (AID 2284030; active means hit-call score of the fitted dose curve at least 0.9, where 1 is the maximum)
# Summary of the method: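 Readout: bioluminescent luciferase induction in VM7Luc4E2 cells 24 hour after receiving medium from a 2 h rat hepatic S9 (induced, alginate microsphere) metabolism step. Concentrations 0.002 - 200 uM; activity scaled to 17beta-estradiol positive control.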
# [18] = CCTE_Deisenroth_AIME_384WELL_CTox_Active: Cytotoxicity Assessment (CTOX) in CCTE's 384-well Estrogen Receptor Transactivation Assay with AIME metabolic competence (metabolism positive), Deisenroth Lab (AID 2284037; active means hit-call score of the fitted dose curve at least 0.9, where 1 is the maximum;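 further: chemicals first conditioned 2 h by alginate-bound induced rat liver S9 before cells; activity means signal loss indicating cell death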)
# Summary of the method: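 VM7Luc4E2 breast cells received medium pre-incubated 2 h with chemical over alginate microspheres holding induced male Sprague Dawley rat liver S9; viability read 24 h later by protease-substrate fluorescence. Loss of signal, bidirectional fit, 0.002–200 uM.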
# [19] = molecular target: Estrogen receptor (Homo sapiens) (UniProt P03372); test: CCTE_Deisenroth_AIME_384WELL_LUC_Inactive: CCTE's 384-well Estrogen Receptor Transactivation Assay without AIME metabolic competence (ERTA luciferase; metabolism negative), Deisenroth Lab (AID 2284038; active means hit-call score of the fitted dose curve at least 0.9, where 1 is the maximum;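 further: hits raise estrogen receptor luciferase signal so potencies reflect agonists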)
# Summary of the method: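 Metabolism-negative mode: chemicals (10-point, 0.002–200 uM) held 2 h with alginate-water microspheres, then conditioned medium applied to VM7Luc4E2 cells for 24 h. Luciferase induction referenced to 17beta-estradiol.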
# [20] = CCTE_Shafer_MEA_dev_firing_rate_mean: CCTE's Neural Network Formation Assay for Mean Firing Rate, Shafer Lab (AID 2284031);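 further: AUC of well mean spike rate recorded on DIV 5 7 9 and 12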;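 on AC50: curve fitted for loss of firing so AC50 reflects decreased mean firing rate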
# Summary of the method: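 Rat primary cortical neurons were seeded on multielectrode arrays and treated from plating through day 12, with redosing at each feed. Spontaneous spiking was recorded four times; mean firing rate AUC was fitted downward against DMSO.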
# Estrogen receptor (Homo sapiens), sequence (P03372 whole entry, looked up): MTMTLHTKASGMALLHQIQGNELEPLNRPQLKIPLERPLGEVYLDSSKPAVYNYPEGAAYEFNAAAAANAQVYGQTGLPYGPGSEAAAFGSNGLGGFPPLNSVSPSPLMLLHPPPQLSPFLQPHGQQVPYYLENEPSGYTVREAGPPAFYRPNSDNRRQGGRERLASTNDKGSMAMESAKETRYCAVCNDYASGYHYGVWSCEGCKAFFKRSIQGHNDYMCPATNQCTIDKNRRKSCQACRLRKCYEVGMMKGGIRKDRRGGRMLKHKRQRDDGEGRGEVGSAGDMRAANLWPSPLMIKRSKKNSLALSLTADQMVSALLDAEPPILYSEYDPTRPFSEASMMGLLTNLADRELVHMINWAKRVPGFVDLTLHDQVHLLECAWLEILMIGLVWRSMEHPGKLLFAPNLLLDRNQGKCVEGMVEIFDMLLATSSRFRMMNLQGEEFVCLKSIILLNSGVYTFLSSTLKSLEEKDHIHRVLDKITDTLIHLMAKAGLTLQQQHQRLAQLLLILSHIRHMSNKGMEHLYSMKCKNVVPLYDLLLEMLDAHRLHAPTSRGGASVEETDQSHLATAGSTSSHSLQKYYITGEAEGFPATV
smiles,measurement,setting,value
CC(C)OC(=O)Nc1cccc(Cl)c1,AC50,[1],10.2 µM (active)
same,outcome,[2],inactive
same,outcome,[3],inactive
same,outcome,[4],inactive
same,outcome,[5],inactive
same,outcome,[6],inactive
same,outcome,[7],inactive
same,outcome,[8],inactive
same,outcome,[9],inactive
same,AC50,[10],25.2 µM (active)
same,AC50,[11],20 µM (active)
same,AC50,[12],20 µM (active)
same,outcome,[13],inactive
same,AC50,[14],20 µM (active)
same,AC50,[15],20 µM (active)
N#Cc1c(Cl)c(Cl)c(Cl)c(C#N)c1Cl,outcome,[1],inactive
same,outcome,[2],inactive
same,outcome,[3],inactive
same,outcome,[4],inactive
same,outcome,[16],inactive
same,outcome,[5],inactive
same,outcome,[6],inactive
same,outcome,[7],inactive
same,outcome,[8],inactive
same,outcome,[9],inactive
same,outcome,[10],inactive
same,outcome,[11],inactive
same,AC50,[12],7.17 µM (active)
same,outcome,[13],inactive
same,outcome,[14],inactive
same,outcome,[15],inactive
Cc1[nH]c(=O)n(C(C)(C)C)c(=O)c1Cl,outcome,[3],inactive
same,outcome,[4],inactive
same,outcome,[16],inactive
same,outcome,[17],inactive
same,outcome,[18],inactive
same,outcome,[19],inactive
CC(C)(C)C(O)/C(=C\c1ccc(Cl)cc1Cl)n1cncn1 (centres undefined),outcome,[3],inactive
same,outcome,[4],inactive
same,outcome,[16],inactive
same,AC50,[18],148 µM (active)
CCC(C)(NC(=O)c1cc(Cl)c(C)c(Cl)c1)C(=O)CCl (centres undefined),outcome,[3],inactive
same,outcome,[4],inactive
same,outcome,[16],inactive
OCCOc1ccccc1,outcome,[3],inactive
same,outcome,[4],inactive
same,AC50,[17],34 µM (active)
same,outcome,[18],inactive
same,AC50,[19],43.5 µM (active)
CCOC1Oc2ccc(OS(C)(=O)=O)cc2C1(C)C (centres undefined),outcome,[3],inactive
same,outcome,[4],inactive
same,AC50,[18],100 µM (active)
same,outcome,[19],inactive
C#CCN1C(=O)COc2cc(F)c(N3C(=O)C4=C(CCCC4)C3=O)cc21,outcome,[3],inactive
same,outcome,[4],inactive
CNC(=O)Oc1ccccc1OC(C)C,outcome,[3],inactive
same,outcome,[4],inactive
same,outcome,[17],inactive
same,outcome,[19],inactive
CCc1ccc(C(=O)NN(C(=O)c2cc(C)cc(C)c2)C(C)(C)C)cc1,outcome,[3],inactive
same,outcome,[4],inactive
same,outcome,[17],inactive
same,outcome,[18],inactive
same,outcome,[19],inactive
CCOCN(C(=O)CCl)c1c(C)cccc1CC,outcome,[3],inactive
same,outcome,[4],inactive
same,outcome,[16],inactive
same,outcome,[18],inactive
COP(=O)(OC)OC=C(Cl)Cl,outcome,[3],inactive
same,outcome,[4],inactive
same,outcome,[17],inactive
same,AC50,[20],9.72 µM (active)
same,outcome,[20],inactive
same,outcome,[18],inactive
same,outcome,[19],inactive
O=[N+]([O-])c1c(Cl)c(Cl)c(Cl)c(Cl)c1Cl,outcome,[3],inactive
same,outcome,[4],inactive
same,outcome,[16],inactive
O=C(NC(=O)c1c(F)cccc1F)Nc1ccc(OC(F)(F)C(F)OC(F)(F)F)c(Cl)c1 (centres undefined),outcome,[3],inactive
same,outcome,[4],inactive
same,outcome,[16],inactive
CCCN(CCC)c1c([N+](=O)[O-])cc(C(F)(F)F)cc1[N+](=O)[O-],AC50,[1],8.55 µM (active)
same,outcome,[2],inactive
same,outcome,[3],inactive
same,outcome,[4],inactive
same,outcome,[5],inactive
same,outcome,[6],inactive
same,outcome,[7],inactive
same,AC50,[8],4.23 µM (active)
same,AC50,[9],20 µM (active)
same,outcome,[10],inactive
same,AC50,[11],8.36 µM (active)
same,AC50,[12],20 µM (active)
same,outcome,[13],inactive
same,outcome,[14],inactive
same,outcome,[15],inactive
same,outcome,[17],inactive
same,outcome,[19],inactive
COc1nn(CSP(=S)(OC)OC)c(=O)s1,outcome,[3],inactive
same,outcome,[4],inactive
same,outcome,[16],inactive
CN1CSC(=S)N(C)C1,outcome,[3],inactive
same,outcome,[4],inactive
same,outcome,[16],inactive
CC1(c2ccc(Oc3ccccc3)cc2)OC(=O)N(Nc2ccccc2)C1=O (centres undefined),outcome,[3],inactive
same,outcome,[4],inactive
same,AC50,[20],8.59 µM (active)
O=C(O)C(F)(F)C(F)(F)C(F)(F)C(F)(F)C(F)(F)C(F)(F)C(F)(F)F,outcome,[3],inactive
same,outcome,[4],inactive
same,outcome,[16],inactive
same,outcome,[20],inactive
same,outcome,[18],inactive
COP(=S)(OC)Oc1ccc([N+](=O)[O-])cc1,outcome,[3],inactive
same,outcome,[4],inactive
same,outcome,[16],inactive
same,outcome,[20],inactive
CCN(CC)C(=O)SCc1ccc(Cl)cc1,outcome,[3],inactive
same,outcome,[4],inactive
same,outcome,[16],inactive
CC(C)(C)C(O)C(Oc1ccc(Cl)cc1)n1cncn1 (centres undefined),outcome,[3],inactive
same,outcome,[4],inactive
CNC(=O)Oc1cccc(N=CN(C)C)c1,outcome,[3],inactive
same,outcome,[4],inactive
same,outcome,[16],inactive
same,outcome,[17],inactive
same,outcome,[18],inactive
same,outcome,[19],inactive
O=C(Nc1ccccc1)Nc1cnns1,outcome,[3],inactive
same,outcome,[4],inactive
same,outcome,[16],inactive
O=C(O)COc1ccc(Cl)cc1Cl,outcome,[3],inactive
same,outcome,[4],inactive
same,outcome,[16],inactive
same,outcome,[20],inactive
